Assay results reported in PubChem BioAssay AID1030 (National Center for Advancing Translational Sciences (NCATS), 2008).
The whole screen tested about 220,000 compounds, of which about 16,000 (7.3%) were called active. Not shown: some 25% with an inconclusive outcome. The list comes from a sample in which actives are over-represented; it also holds similar structures and randomly drawn compounds. Unmarked numbers belong to inactive results. The call rests on the fitted dose curve; in most records, active means well fitted inhibition curve with a large enough effect (not every such curve was filed as active); inconclusive means small, poorly fitted or top-dose-only effect, or another doubt; inactive means no such curve, though single readings can be large or run the other way.

target: Aldehyde dehydrogenase 1A1 (Homo sapiens) (UniProt P00352); experiment: qHTS Assay for Inhibitors of Aldehyde Dehydrogenase 1 (ALDH1A1); details: Purified ALDH1A1, NADH fluorescence, propionaldehyde substrate; series mostly up to 75.3 µM; activity, negative = inhibition: at the top concentration;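 on activity, negative = inhibition: plate controls were no enzyme wells and a reference inhibitor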
Sequence (P00352 whole entry, looked up): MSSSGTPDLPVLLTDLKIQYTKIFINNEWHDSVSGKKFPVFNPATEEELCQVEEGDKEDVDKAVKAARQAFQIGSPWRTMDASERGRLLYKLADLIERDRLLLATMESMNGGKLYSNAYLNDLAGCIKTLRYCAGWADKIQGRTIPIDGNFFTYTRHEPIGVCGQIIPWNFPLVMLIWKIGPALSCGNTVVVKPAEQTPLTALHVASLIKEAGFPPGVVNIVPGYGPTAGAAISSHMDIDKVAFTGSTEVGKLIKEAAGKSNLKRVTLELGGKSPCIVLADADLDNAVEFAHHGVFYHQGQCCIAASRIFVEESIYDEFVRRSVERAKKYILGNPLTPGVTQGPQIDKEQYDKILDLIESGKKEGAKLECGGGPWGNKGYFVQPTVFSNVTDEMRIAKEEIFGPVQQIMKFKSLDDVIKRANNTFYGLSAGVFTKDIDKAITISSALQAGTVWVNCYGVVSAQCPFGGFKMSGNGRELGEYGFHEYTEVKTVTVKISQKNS
Potency means the concentration at half of the fitted maximal effect.

SMILES | activity, negative = inhibition | Potency
CCOC(=O)N1CCN(CC(=O)c2c(C)[nH]c3ccccc23)CC1 |  | 11.2 µM (active)
N#Cc1ccc(Oc2ccc(C(F)(F)F)cc2NC(=O)c2ccc(F)cc2)cc1 | 0.449% | 
Cc1ccc(CNC(=O)CCCNC(=O)c2ccc(Cl)cc2)n1C |  | 28.2 µM (active)
COC(=O)C1C(=O)NCC1c1ccc(C)cc1 (stereo not given) | -2.39% | 
O=C(CN(CC1CCCO1)C(=O)CNS(=O)(=O)c1ccc(F)cc1)NCc1ccco1 (stereo not given) | 4.66% | 
Cc1ccc(C(=O)NCCNC(=O)c2ccccc2)cc1 | 2.28% | 
O=C(c1cccs1)N(C(=O)c1cccs1)c1ccccn1 | -0.508% | 
COC(=O)C1=C(C)N(C(C)c2ccccc2)C(=O)/C1=C\c1ccco1 (stereo not given) | -9.78% | 
CN(C)CCCN1C(=O)CSC1c1ccc([N+](=O)[O-])cc1 (stereo not given) | 4.08% | 
Cc1cccc(NC(=O)Nc2ccc3c(c2)OCO3)n1 | -5.97% | 
Cc1cccc(N2CCN(c3ccc(NC(=O)/C=C\C(=O)O)cc3)CC2)c1 |  | 25.1 µM (active)
CCCCn1c(O)c(N=NC(=O)Cn2c(C(F)(F)F)nc3ccccc32)c2ccccc21 |  | 4.47 µM (active)
O=C(/C=N/O)Nc1ccccc1 | 10.4% | 
CCOc1cc(C2C(C(=O)OC(C)C)=C(C)NC3=C2C(=O)CCC3)cc([N+](=O)[O-])c1O (stereo not given) | -0.788% | 
COC(OC)c1ccnc(SCc2ccccc2Cl)n1 | 2.6% | 
COCCn1c(C)cc(C(=O)CSc2nc3ccccc3c(=O)n2C(C)COC)c1C (stereo not given) | 5.36% | 
Cn1c(=N)n(CC(O)c2cccs2)c2ccccc21 (stereo not given) | 7.93% | 
Cc1cc(NC(=O)CN2C(=O)NC(C)(CCc3ccccc3)C2=O)no1 (stereo not given) | 0.49% | 
Cc1nnc(SCC(=O)N2CCOCC2)[nH]c1=O | -0.185% | 
CCCC(=O)NC(=S)Nc1ccc(CN2CCOCC2)cc1 | 0.202% | 
NC(=O)Nc1ccccc1C(=O)NCCc1ccccc1 | -2.25% | 
O=C(Nc1ccccc1Cl)/C(Cl)=C(\Cl)S(=O)c1ccccc1 (stereo not given) |  | 10 µM (active)
COc1ccc(OC)c2[nH]c(=O)c(CCNC(=O)C(=O)c3c[nH]c4ccccc34)cc12 | 5.85% | 
C/C(=N/NC(=O)c1ccn(C)n1)c1ccncc1 | 3.35% | 

SMILES | activity, negative = inhibition | Potency
CCOC(=O)N1CCN(C(=S)Nc2ccc(C)cc2C)CC1 | -5.34% | 
O=C(/C=C/Sc1ncn[nH]1)c1ccc(Cl)cc1 |  | 8.91 µM (active)
COc1ccc(NS(=O)(=O)c2ccc(NC(=S)NC(=O)/C=C/c3ccc(C)cc3)cc2)nn1 | -5.99% | 
O=C(NCCCn1ccnc1)C(=O)c1cn(CC(=O)N2CCCCCC2)c2ccccc12 |  | 14.1 µM (active)
CN1CCN(/N=C/c2ccc(-c3ccc([N+](=O)[O-])cc3)o2)CC1 | -8.28% | 
CCc1cc(C(=O)c2ccc(OC)cc2)c(NC(=O)CN2CCN(C)CC2)s1 | 1.85% | 
Cn1c(SCC(=O)NC2CCCCC2)nnc1-c1ccc(N)cc1 | 4.84% | 
Cc1ccc(-c2cc(C(=O)N3CCc4ccccc4C3)no2)cc1 | -6.72% | 
CC(=O)c1c(C)[nH]c(C(=O)NCCCN2CCCC2)c1C | 11.9% | 
CCOC(=O)C1CCN(S(=O)(=O)c2cc(F)ccc2OC)CC1 | 5.21% | 
Cn1c(=O)c2cc(S(=O)(=O)NCCC(=O)Nc3ccc(F)cc3F)ccc2n(C)c1=O | -1.54% | 
CS(=O)(=O)N(CC(=O)NCc1ccco1)c1ccc2c(c1)OCO2 | -0.792% | 
Cc1nc([N+](=O)[O-])nn1C12CC3CC(CC(Br)(C3)C1)C2 |  | 8.91 µM (active)
O=C(c1ccco1)N1CCN(C(=O)C2c3ccccc3Oc3ccccc32)CC1 |  | 8.91 µM (active)
O=C(CN1CCOCC1)Nc1cc(Cl)ccc1Cl | -0.628% | 
OCCC1CN(Cc2ccc3nsnc3c2)CCN1C1CCCCC1 (stereo not given) | 11.2% | 
Cc1cc(OCC(=O)NC2CCN(C)CC2)ccc1[N+](=O)[O-] | -7.92% | 
CN1CCN(S(=O)(=O)c2ccc(NC(=O)C3CCCO3)cc2)CC1 (stereo not given) | -9.73% | 
CN(C)/C=C1\C=C(c2ccccc2)OC1=O |  | 10 µM (active)
Cc1cc2c(cc1C)NC(c1ccccn1)C1=C(CC(C)(C)CC1=O)N2 (stereo not given) |  | 14.1 µM (active)
CCn1c(CNC(=O)c2ccco2)nnc1SCC(=O)Nc1cccc(F)c1 | 4.1% | 
C=CC1=C2C=C(C3CC3)N(C(CO)CO)C=C2C(=O)C(C)(OC(=O)c2ccco2)C1=O (stereo not given) | -4.41% [at 13.5 µM] | 
O=C1C(Cl)=C(N2CCOCC2)C(=O)N1c1ccccc1 | -8.32% | 
Cc1ccc2c(Cl)c(C(=O)Nc3nn[nH]n3)sc2c1 | 0.398% | 

SMILES | activity, negative = inhibition | Potency
Cc1cccc(NC(=O)c2ccc(OCC(=O)NCc3ccccc3)cc2)c1C | 2.27% | 
COCCNC(=O)C(OC(=O)c1cccs1)c1ccc(F)cc1 (stereo not given) | 3.83% | 
Cc1ccc(NC(=O)Nc2cccc(C(F)(F)F)c2)nc1 | -7.02% | 
COC(=O)C(C(=O)Nc1cccc(Cl)c1C)C1CCCC1 (stereo not given) | 7.44% | 
COc1ccc(CC(N)C(=O)NC2C(O)[C@H](n3cnc4c(N(C)C)ncnc43)O[C@@H]2CO)cc1 (stereo not given in full) | 2.23% | 
Cc1c(Cl)cccc1NC(=O)Nc1ccc(C(=O)N2CCCC2)cc1 |  | 20 µM (active)
CC1=C(C)CC(C(=O)NC(C)CCc2ccccc2)C(C(=O)O)C1 (stereo not given) | -0.644% | 
Cc1ccc(NC(=O)OCc2cncs2)cc1 | 7.64% | 
O=C(CSc1cccc[n+]1[O-])NCCCc1ccccc1 | 3.85% | 
CCOC(=O)C1=C(CC)Nc2ccccc2N=C1N | 10.9% | 
Cc1c(NC(=O)CSc2nnnn2-c2ccc(C(=O)O)cc2)c(=O)n(-c2ccccc2)n1C | -1.93% | 
COC(=O)C1=C(C)Nc2ncnn2C1c1cccnc1 (stereo not given) | 5.06% | 
CCOC(=O)c1ccc(N2C(=O)CC(N(C)Cc3ccccc3)C2=O)cc1 (stereo not given) |  | 11.2 µM (active)
COc1cc(/C=N\Nc2ccc([N+](=O)[O-])cn2)ccc1OCC(=O)O | -9.72% | 
O=C(c1cccs1)C1C(c2ccc(Br)cc2)NC(=S)NC1(O)C(F)(F)F (stereo not given) |  | 3.16 µM (active)
O=C(CCN1C(=O)C2C3C=CC(C3)C2C1=O)Oc1ccc2ccccc2c1 (stereo not given) | -9.74% | 
Cn1c(CCCOc2ccc(Cl)cc2Cl)n[nH]c1=S | 9.75% | 
CC(C)CNC(=O)C(=O)Nc1ccc(N(C)C)cc1 | 1.43% | 
Cc1cccc(OCC(=O)Nc2ccccc2F)c1 | -11% | 
O=C(CCS(=O)(=O)c1ccccc1Cl)Nc1ccc(S(=O)(=O)Nc2ncccn2)cc1 | 9.04% | 
O=C(Nn1cnnc1)c1ccc([N+](=O)[O-])cc1 | -5.53% | 
CC1Cc2ccccc2N1C1=CC(=O)CC(C)(C)C1 (stereo not given) | -16.2% | 
